# PubChem BioAssay AID540259 (Broad Institute, 2011)
# Potency and affinity values are given separately. Unmarked numbers belong to inactive results.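 The calls were made as follows: active = cell killing, meaning signal decrease, with fitted half-maximal dose at or below ten times the top valid tested dose; inconclusive = poor fit, or flat curve with 30 to 70% signal loss; inactive = the rest.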
# Assay: HeLa cell cytotoxicity, dose response, cytotoxicity control for MITF activator project, CellTiter-Glo luminescence, cherry-pick samples (AID 540259);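 also: 0% = DMSO neutral control and -100% = mitoxantrone positive control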
# Conditions: HeLa viability, CellTiter-Glo ATP luminescence, 24 h; series mostly up to 35 µM; activity change, negative = cytotoxicity: at the top concentration
row,SMILES,"activity change, negative = cytotoxicity"
1,CCc1ccc2[nH]c3nc(C)cc(C)c3c(=O)c2c1,-2.28%
2,COC(=O)c1cn(CC(=O)NCc2cccs2)c2ccccc12,21.6%
3,N#C/C(C(=O)N1CCCCC1)=C1\Nc2ccccc2S1,9.85%
4,COc1ccc(-c2nnc(SCc3ccccc3)n2N)cc1,14.3%
5,CCn1c(C(=O)NC2CCC(C)CC2)cc2sccc21 (stereo unspecified),-2.55%
6,O=C(O)c1ccc(-c2nc(-c3ccc(Cl)cc3)cs2)cc1,-7.11%
7,C/C(=N\O)c1ccc(N2C(=O)C3CC=C(Cl)CC3C2=O)cc1 (stereo unspecified),12.3% [at 11 µM]
8,Oc1oc(-c2ccccc2)nc1C=NCc1ccccc1,4.32%
9,COc1ccc(/C(N)=N/OC(=O)c2cccs2)cc1OC,-1.87%
10,C/C(=C\C(=O)c1cccnc1)Nc1ccc(C)c(C)c1,4.55%
11,CNC(=O)C(=O)Nc1nc(C23CC4CC(CC(C4)C2)C3)cs1,1.59%
12,C/C(=N\OC(=O)Nc1ccccc1)c1ccc(C)cc1,13.2%
13,c1csc(CSc2nc3ccccc3s2)c1,-1.49%
14,O=c1nc(/C=C/c2ccc(O)c(O)c2)oc2ccccc12,11.3%
15,COc1cccc(CNc2nc3ccccc3n2C)c1O,-5.96%
16,c1ccc(CSCc2nc3ccccc3[nH]2)cc1,11.5%
17,CCC(C)c1ccc(NC(=O)Nc2cccnc2)cc1 (stereo unspecified),25%
18,Nc1ccc(Oc2cc(N)cc(Oc3ccccc3)c2)cc1,9.55%

row,SMILES,"activity change, negative = cytotoxicity"
1,N#C/C(=N\Nc1ccccc1F)C(=N)N1CCCCC1,-9.97%
2,O=Cc1ccc(OCc2ccc3ccccc3c2)cc1,-0.356%
3,Cc1ccc(CNc2ccc3c(c2)ncn3C(C)C)cc1,-10.8%
4,O=C(N=C1N=C2C=CC=CN2Cc2ccccc21)c1ccc(S(=O)(=O)N2CCCC2)cc1,5%
5,O=c1[nH]c(COc2ccccc2)nc2ccccc12,8.05%
6,Clc1ccccc1OCc1nnc(-c2ccccc2Br)o1,-2%
7,Cn1c(SCc2c(F)cccc2Cl)nnc1-c1cnccn1,2.8%
8,Cc1ccc(Nc2nnc(-c3ccccc3N)o2)cc1C,-1.3%
9,Oc1[nH]c2ccccc2c1C=Nc1ccccc1,-4.29%
10,O=C(NOCc1ccccc1)OCc1ccccc1,10.8%
11,Cc1nnc(NC(=O)c2ccc(N3CCCC3=O)cc2)s1,6.95%
12,CC(=O)Nc1nnc(COc2ccc(Cl)cc2)s1,5.53%
13,CC(C)(C)c1csc(NC2=NS(=O)(=O)c3ccccc32)n1,4.58%
14,COc1ccc(-c2ccc3oc(-c4ccsc4)cc(=O)c3c2)cn1,9.06%
15,Brc1ccc(OCc2cn3ccccc3n2)cc1,1.85%
16,COc1ccc(C(=O)NCCn2ccc3ccccc32)cc1,10.6%
17,CC(=O)c1ccc(Nc2ccc(-c3ccccc3C)nn2)cc1,12.9% [at 11 µM]
18,CCn1cnc2cc(NCc3ccccc3Cl)ccc21,-1.68%
